JMJD2A Tudor = blocks the human JMJD2A Tudor domain; O75164; AlphaScreen JMJD2A-Tudor / H3K4me3 peptide binding; Potency, µM (top dose mostly 114 µM), without a hit: at the top dose activity change, negative = inhibition, hits mostly inhibitors; 4.4% of 390,000 active; AID 504339; further: on the % scale 0 is the no-effect control and ±100 the full control effect; nearly all actives have a fitted effect of over 50% in size
12-LOX inh = inhibitors of human 12S-lipoxygenase ALOX12; P18054; AID 1671190; purified 12hLO, xylenol orange hydroperoxide absorbance; Potency, µM (top dose mostly 108 µM), for the others: at the highest dose activity change, negative = inhibition, hits mostly inhibitors; 1.1% of 580,000 active; further: on the % scale 0 is the no-effect control and ±100 the full control effect
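Purified human 12hLO (150 nM final) in 25 mM Hepes, 0.01% Triton X-100, pH 7.0 was preincubated 15 min at room temperature with compound. Then 40 uM arachidonic acid was added, 30 min. Hydroperoxide was read by Fe-XO absorbance ratio 573/405 nm.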
PLK1 PBD inh = inhibitors of human PLK1 polo-box domain binding; P53350; Plk1 PBD binding of FITC phosphopeptide, fluorescence polarization; Potency, µM, for inactives: max response, negative = inhibition, most hits filed as inhibitors; 2.8% of 360,000 active; AID 720504; further: series mostly up to about 57 µM; on the % scale 0 is the no-effect control and ±100 the full control effect; nearly all actives have a fitted effect of over 65% in size
HP1b chromo inh = blocks HP1-beta chromodomain binding to methylated histone tails; Potency, µM (highest dose often 114 µM), for the others: at the top dose activity change, negative = inhibition, actives largely listed as inhibitors; AID 540317; AlphaScreen HP1-beta / biotin-H3K9me3 peptide binding; P83916; 0.56% of 390,000 active; further: nearly all actives have a fitted effect of over 70% in size
Target sequence (P83916 whole entry, looked up): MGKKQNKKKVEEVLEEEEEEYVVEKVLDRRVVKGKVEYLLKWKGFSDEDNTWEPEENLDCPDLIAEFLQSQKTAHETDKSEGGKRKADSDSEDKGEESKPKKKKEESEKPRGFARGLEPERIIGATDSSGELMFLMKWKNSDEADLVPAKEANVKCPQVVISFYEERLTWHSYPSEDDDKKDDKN
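AlphaScreen: HP1-beta (50 nM) preformed 30 min with biotin-H3(1-18)K9me3 peptide (50 nM) in PBS pH 7.4, 0.01% Tween-20. Compound added for 30 min at RT, then streptavidin donor/nickel chelate acceptor beads (10 ug/mL) for 30 min.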
BAZ2B block = blocks human BAZ2B; Q9UIF8; AlphaScreen BAZ2B-H3K14Ac peptide displacement; Potency, µM (series often up to 114 µM), inactives show top-dose activity change, negative = inhibition, most hits filed as inhibitors; 4.4% of 360,000 active; further: on the % scale 0 is the no-effect control and ±100 the full control effect; nearly all actives have a fitted effect of over 60% in size
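AlphaScreen displacement: compounds (up to 110uM) incubated 30 min at room temperature with a preformed 50 nM BAZ2B/50 nM biotinylated H3K14Ac peptide complex in PBS pH 7.4 with Tween-20. Donor and acceptor beads at 10 ug/mL final added, 20 min light-protected before reading.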
G9a inh = inhibitors of human histone lysine methyltransferase G9a; G9a H3K9 monomethylation, AlphaScreen, 2 h; 8.8% of 350,000 active; AID 504332; Potency, µM (highest dose often 102 µM), for inactives: at the top dose activity, negative = inhibition, hits mostly inhibitors; further: on the % scale 0 is the no-effect control and ±100 the full control effect; nearly all actives have a fitted effect of over 75% in size
Target sequence (Q96KQ7 913-1193 limits assumed): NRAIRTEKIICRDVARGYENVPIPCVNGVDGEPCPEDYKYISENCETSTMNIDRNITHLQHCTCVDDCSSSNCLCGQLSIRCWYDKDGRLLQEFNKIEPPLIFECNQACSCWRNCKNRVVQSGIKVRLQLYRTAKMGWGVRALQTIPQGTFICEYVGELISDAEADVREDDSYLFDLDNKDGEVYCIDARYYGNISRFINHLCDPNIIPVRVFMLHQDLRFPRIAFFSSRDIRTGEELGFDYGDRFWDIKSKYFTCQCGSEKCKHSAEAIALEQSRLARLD
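AlphaScreen read-out: biotin-H3K9 peptide (500 nM) methylation by 20 nM enzyme with 20 uM SAM, 2 h at room temperature after 15 min compound preincubation; anti-monomethyl H3K9 antibody plus donor/acceptor beads, 10 min dark.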
* hit, by the source's call; i = inactive; ? = inconclusive; nt = no result shown; [ ] = dose if it differs, or a comment. Sampled rows, rich in hits. Any-hit rate of the full collection: about 9%. The call rests on the fitted dose curve; in most records, active means well fitted curve in the direction sought with a large enough effect; inconclusive means small, poorly fitted or top-dose-only effect, or another doubt; inactive means no such curve, though single readings can be large; an effect the other way counts as inactive or inconclusive. Potency means the concentration at half of the fitted maximal effect.

SMILES	JMJD2A Tudor	12-LOX inh	PLK1 PBD inh	HP1b chromo inh	BAZ2B block	G9a inh
COc1ccc(NC(=O)N/C=C/c2ccc(Cl)cc2)cc1	-22%	?	-11%	-3%	-26%	20µM*
CCOCC(=O)N1CCC(N2CC(OCC3CC3)C23CCCCC3)CC1 (centres undefined)	nt	14%	nt	nt	nt	nt
CC1=NN(c2ccccc2)C(=O)/C1=C\c1sccc1C	?	0%	11µM*	?	7.1µM*	?
CCOC(=O)c1cc(-c2ccc(/C=C3/C(=O)NC(=O)C(C#N)=C3C)o2)ccc1Cl	56µM*	?	3.4µM*	40µM*	50µM*	35µM*
c1cc(N2CCN(CCN3CCOCC3)CC2)ncn1	nt	13%	nt	nt	nt	nt
O=C(c1ccc(Cl)cc1)[C@@H]1[C@@H]2C(=O)N(c3ccccc3)C(=O)[C@@H]2C2c3ccccc3C=NN21 (some centres undefined)	-32%	-4%	-8%	27%	-11%	20µM*
COc1ccc(/C=N/Nc2nonc2N)cc1OC	3%	13%	-2%	39%	-10%	0%[59 µM]
O=C(COC(=O)c1ccccc1NCCO)NCc1cccs1	?	?	-15%	-16%	-1%	45µM*
O=C(/C=C/c1ccc(N2CCCCC2)c([N+](=O)[O-])c1)c1ccc(O)cc1	28µM*	-1%	-7%	35µM*	40µM*	-25%[12.7 µM]
Cc1ccc(Nc2nc(CN3CCN(S(=O)(=O)c4ccccc4C(F)(F)F)CC3)cs2)cc1	nt	-24%	nt	nt	nt	nt
CC[C@]12c3[nH]c4cc(CCC(=O)N(C)C)ccc4c3CCN1C(=O)[C@@H](CC(=O)NCCCOC)C[C@@H]2C(=O)N1CCN(C(=O)C2CC2)CC1	-35%	0%	21µM*	27%	nt	nt
Nc1c(Cl)cc(C2=NCCn3c2c2ccc(C(F)(F)F)cc2[n+]3[O-])cc1Cl	4.5µM*	-13%	-5%	18%	?	?
Cc1ccc(C(=O)C2=C(O)C(=O)N(c3ncccn3)C2c2ccc(F)cc2)o1 (centres undefined)	-13%	38%	-7%	24%	?	?
N#C/C(=C/c1ccc(OCc2ccc(C(=O)O)cc2)c(Br)c1)c1cccc(F)c1	56µM*	-29%	?	5%	?	-51%
O=C(CNc1cccc2ccccc12)N/N=C/c1ccc([N+](=O)[O-])cc1	-2%	-15%	-6%	37%	-2%	8.9µM*
COc1ccc(-c2c[n+]3c(n2-c2ccc(C)cc2)CCCCC3)cc1	1%	0%	2%	46%	1%	-8%
Cc1cc2n(n1)C(c1ccccc1)CC(c1ccc(Br)cc1)=N2 (centres undefined)	23%	nt	?	91%	24%	40µM*
COc1ccccc1-n1c2nc3ccccc3nc2c2c(=O)n(-c3cc(C)cc(C)c3)cnc21	-15%	-17%	-21%	15%	-27%	-4%[59 µM]
COc1ccc(N2CCN(C(=O)c3cc4c(s3)-c3c(C)cccc3OC4)CC2)cc1	-13%	-14%	nt	17%	-1%	-8%[59 µM]
O=C1NC2(CCCCCC2)N=C1c1ccc(F)cc1	?	-9%	-1%	27%	-16%	-47%
CCOC(=O)c1sc2cc([N+](=O)[O-])cc(SCC(=O)OC)c2c1N	45µM*	?	-21%	?	40µM*	7.9µM*
CCCN(CC1CCOC1)C(=O)Nc1ccc(C)cc1C (centres undefined)	nt	32%	nt	nt	nt	nt
Cn1c(SCC(=O)Nc2cccc(F)c2)nnc1-c1cccnc1	-4%	461%	0%	48%	-4%	0%
COCCN(CCOC)Cc1cc(=O)oc2cc(OC)c(Cl)cc12	nt	?	-18%	nt	nt	nt
N=c1c2c3c(sc2nc2n1CCCCC2)CCCCC3	10%	0%	-23%	23%	8%	50µM*
SMILES	JMJD2A Tudor	12-LOX inh	PLK1 PBD inh	HP1b chromo inh	BAZ2B block	G9a inh
O=C(NCC1CCCCC1)c1ccc(=O)[nH]c1	-3%	3%	-1%	0%	-3%	45µM*
COCCN=c1scc(-c2ccc3c(c2)NC(=O)CO3)n1/N=C(\C)c1ccc(O)cc1	22µM*	?	-5%	?	28µM*	nt
Cc1ccc(N2C(=O)C3C(C2=O)N2CCCN2C3c2ccccc2)cc1C (centres undefined)	-15%	-12%	?	?	-21%	?
c1ccc(-c2csc(-c3ccccn3)n2)cc1	nt	-8%	nt	nt	nt	nt
CCN(CC)c1ccc(CN2CCC(C(=O)NCc3ccc(C)cc3)CC2)cc1	20µM*	?	-2%	?	-13%	nt
Cc1cc(C)c(S(=O)(=O)/N=C2/C=C(SCC(=O)O)C(=O)c3ccccc32)cc1C	25µM*	nt	0.84µM*	35µM*	35µM*	5.6µM*
O=C1SC(SCc2ccccc2)=N/C1=C\c1ccc(C(=O)O)cc1	?	-19%	19µM*	-11%	?	nt
CCc1ccc(NCc2nc(-c3ccccc3)no2)cc1	9%	-18%	-11%	78%	11%	84%
O=C(COc1c(Br)cc(Br)c2cccnc12)N1CCCCC1	-11%	-5%	-8%	37%	?	8%
CC(C)NC(=O)CN1C(=O)CSc2ccc(S(=O)(=O)N3CCCC3)cc21	-31%	-6%	24µM*	2%	-19%	4%[59 µM]
COc1cc(OC)cc(C(=O)NC(=S)Nc2nnn(C)n2)c1	?	0%	?	?	?	10µM*
Cc1cc(C)cc(NC(=S)/N=C(\N)Nc2nc(C)c3ccccc3n2)c1	-21%	45µM*	3%	23%	-9%	21%[59 µM]
Cc1c(NC(=O)C(C)SC(=S)N2CCCC2)c(=O)n(-c2ccccc2)n1C (centres undefined)	-11%	-3%	1%	44%	15%	-7%[2.33 µM]
COC(=O)c1cn(CC(=O)N2C(C)CCCC2C)c2ccccc12 (centres undefined)	-29%	-11%	-7%	22%	-11%	-29%[59 µM]
CCOC(=O)c1cccc(NC(=O)NCc2cccn2Cc2ccccc2)c1	-9%	-28%	nt	4%	-7%	7%[59 µM]
O=C1NCC2(CCN(C(=O)c3ccccc3C3CCNC3)CC2)O1 (centres undefined)	nt	-13%	nt	nt	nt	nt
O=C(NCc1ccncc1)C(=O)NCC1OCCN1S(=O)(=O)c1cc(F)ccc1F (centres undefined)	-10%	i	8%	38%	nt	nt
O=c1c(-c2ccccc2)nnc2sc(-c3ccccc3)nn12	nt	-7%	nt	nt	nt	nt
